D2 ag-1 = human D2 receptor agonism in beta-arrestin assay; P14416; DiscoveRx PathHunter D2 beta-arrestin, luminescence, 90 min; 100% = 57 uM dopamine signal; activation, % (no concentration beside the values); 360,000 compounds, 0.084% hits; AID 624465; in the data active means activation above about 40%; inconclusive means between about 15% and that limit
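Agonist mode: compounds alone added to overnight-plated D2 PathHunter cells for 90 min at 37 C, with 57 uM final dopamine (EC100) defining full response. Beta-arrestin recruitment detected by chemiluminescent reagent, read after 1 h at ambient temperature.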
D2 PAM-1 = human D2 receptor positive allosteric modulation. AID 624464. DiscoveRx D2 beta-arrestin cells, luminescence, 90 min; 100% = 57 uM dopamine signal. P14416. 360,000 compounds, 0.23% hits. potentiation, % (test concentration not listed); in the data active means potentiation above about 50%; inconclusive means mostly about 30% to 49%
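D2 cells co-treated with compound plus 50 nM dopamine (EC20) for 90 min at 37 deg C to detect potentiation. Beta-arrestin recruitment was read as enzyme-fragment luminescence after 1 h at ambient temperature. Full response was set by 57 uM dopamine.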
D2 PAM-2 = positively modulates the human D2 dopamine receptor allosterically. P14416. 340,000 compounds, 0.34% hits. potentiation, % at 10 µM. HEK293 T-REx D2, calcium flux, EC20 dopamine potentiation. AID 485347;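 active means potentiation over 3 SD above the plate norm, cut at about 30% in these data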
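Using a no-wash calcium dye in inducible, force-coupled HEK293 Trex cells expressing D2, we tracked fluorescence each second for 180 s after compound, then for 180 s after EC20 dopamine to detect augmented signalling.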
D2 ag-2 = agonists of human D2 dopamine receptor; AID 485358; activation, % at 2 µM; 340,000 compounds, 0.53% hits; HEK293 T-REx D2 cells, calcium flux agonist mode;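 active means activation over 3 SD above normal in the single-dose calcium agonist read, cut at about 30% in these data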
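In this primary screen, compounds producing a positive calcium signal within 180 s of addition to tetracycline-induced, force-coupled HEK293 Trex D2 cells are flagged; cells are dye-loaded with a no-wash calcium kit beforehand.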
D2 antag = antagonizes the human D2 dopamine receptor. inhibition, % at 10 µM. HEK293 TREx D2 cells, calcium flux, dopamine EC80. 340,000 compounds, 2% hits. AID 485344; in the data active means inhibition above about 30%; inactive means below that, where a call was filed
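Calcium mobilization kinetics were recorded at 1 s intervals in tetracycline-induced HEK293 T-REx D2 cells, first for 180 s after compound addition and then 180 s after EC80 dopamine.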
D3 arrestin ag = D3 receptor agonism confirmed, beta-arrestin readout; shares compounds with D2 ag-2; DiscoveRx D3 beta-arrestin cells, luminescence, 90 min; Potency, µM (highest dose often 76.9 µM), actives largely listed as activators; 2,300 compounds, 4% hits; AID 720506; further: nearly all actives have a fitted effect of over 70% in size
Target sequence (P35462 whole entry, looked up): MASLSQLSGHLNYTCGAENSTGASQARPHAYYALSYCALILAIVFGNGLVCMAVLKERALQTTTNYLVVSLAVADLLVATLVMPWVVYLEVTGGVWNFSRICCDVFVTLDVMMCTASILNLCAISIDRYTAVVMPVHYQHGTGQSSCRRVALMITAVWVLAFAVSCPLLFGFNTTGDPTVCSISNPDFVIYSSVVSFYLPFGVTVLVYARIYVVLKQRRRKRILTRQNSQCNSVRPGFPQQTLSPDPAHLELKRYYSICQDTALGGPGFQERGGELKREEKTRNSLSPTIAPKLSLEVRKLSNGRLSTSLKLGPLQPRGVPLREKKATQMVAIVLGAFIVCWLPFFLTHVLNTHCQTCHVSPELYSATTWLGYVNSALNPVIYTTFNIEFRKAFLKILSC
D2 ag-3 = D2 receptor agonism, beta-arrestin counterscreen. 2,300 compounds, 5.9% hits. DiscoveRx PathHunter D2 beta-arrestin, luminescence, 90 min; response scale: percent relative to full dopamine signal. AID 720507. shares compounds with D2 ag-2. Potency, µM (titrated, usually from 76.9 µM), usual class: activators; further: nearly all actives have a fitted effect of over 70% in size
Large screens that a line does not name were inactive (follow-up assays come after a bar, where shown); ! = repeats disagree. In the library only some 2.4% were active in any assay of this set; here they are far more common. Unless noted, the call rests on the fitted dose curve; in most records, active means well fitted activation curve with a large enough effect; inconclusive means small, poorly fitted or top-dose-only effect; inactive means flat fitted curve, though single readings scatter.

Cc1ccsc1C(=O)C1CCCN(Cc2cccc(OCCO)c2)C1 (stereo not drawn)	D2 antag 52
C=C[C@@H]1C2=CCOC(=O)C2=CO[C@H]1O[C@@H]1O[C@H](CO)[C@@H](O)[C@H](O)[C@H]1O	none | D3 arrestin ag inactive | D2 ag-3 inactive
COc1cccc(NC(=O)c2cccn(Cc3ccccc3C)c2=O)c1	none (no result: D2 ag-1, D2 PAM-1, D2 antag)
Cc1cccc(-n2nc(C)c3c2NC(=O)CSC3c2ccccc2Cl)c1 (stereo not drawn)	none (no result: D2 ag-1, D2 PAM-1, D2 antag)
COc1c2c(cc3c1OCO3)CC[N+](C)=C2	none | D3 arrestin ag inactive | D2 ag-3 inactive
COC(=O)C1=C(c2ccc(F)cc2OCc2ccccc2)C[C@@H]2CC[C@H]1N2C(=O)NCc1ccccc1Br	none | D3 arrestin ag inactive | D2 ag-3 inactive
COc1c2c(cc3c1OCO3)CCN(C)C2	D2 ag-2 68, D2 antag 75 | D3 arrestin ag inconclusive | D2 ag-3 inconclusive
CC1OC(C[N+](C)(C)C)CC1O (stereo not drawn)	none
CN1/C(=C\C=C2C(=O)NC(=O)NC2=O)C(C)(C)c2ccccc21	D2 ag-2 50 (no result: D2 PAM-2)
O=C(CN1C(=O)CN=C(c2ccccc2)c2ccccc21)Nc1cccc(C(F)(F)F)c1	none (no result: D2 ag-1, D2 PAM-1, D2 PAM-2, D2 antag)
CCOc1ccccc1CN(CCc1ccc2c(c1)OCO2)Cc1ccc(CC)cc1	none (no result: D2 ag-1, D2 PAM-1, D2 antag)
Cc1ccc(OCC(=O)N2CCN(Cc3ccc(F)cc3)CC2)cc1	none (no result: D2 ag-1, D2 PAM-1, D2 antag)
CC1CCCN(c2ccc(C(=O)N3CCC4(CC3)OCCO4)cc2[N+](=O)[O-])C1 (stereo not drawn)	none
COC(=O)C1=C(c2c(C)noc2C)C[C@@H]2CC[C@H]1N2C(=O)NC(C)C	D2 antag 41.8 | D3 arrestin ag inactive | D2 ag-3 inactive
COC(=O)C1=C(c2ccc(-c3ccccc3)c(F)c2)C[C@@H]2CC[C@H]1N2C(=O)NC1Cc2ccccc2C1	D2 antag 38
CCc1ccc(-n2nc(C)c3c2NC(=O)CSC3c2ccc(C(=O)OC)cc2)cc1 (stereo not drawn)	none (no result: D2 ag-1, D2 PAM-1, D2 antag)
O=C(COC(=O)Cc1ccccc1)Nc1nnc(-c2ccccc2)o1	D2 antag 31
Cc1cc(OCC(=O)N2CCN(CCc3ccccn3)CC2)cc(C)c1Cl	none (no result: D2 ag-1, D2 PAM-1, D2 PAM-2, D2 antag)
CN1CCN(Cc2ccc(Br)s2)CC1	none
Cc1ccc(-n2c(/C=C/c3ccccc3)nc3ccccc3c2=O)cc1Cl	none (no result: D2 ag-1, D2 PAM-1, D2 antag)
O=C(CNC(=O)c1cccc(Cl)c1)Nc1ccc(Br)cc1C(=O)c1ccccc1	none
COc1cc(C(c2c(O)c3ccccc3oc2=O)c2c(C)n(C)n(-c3ccccc3)c2=O)ccc1OCC(=O)O (stereo not drawn)	none (no result: D2 ag-1, D2 PAM-1, D2 antag)
CC(C)(C)c1ccc(OCC(=O)Nc2ccc(Cl)cc2C(=O)c2ccccc2)cc1	none (no result: D2 ag-1, D2 PAM-1, D2 antag)
O=C1CC(c2c(F)cccc2Cl)c2c(c3ccccc3oc2=O)O1 (stereo not drawn)	none (no result: D2 ag-1, D2 PAM-1, D2 antag)
CCCCc1ccc2[nH]cc(CCN)c2c1	D2 ag-2 44 | D3 arrestin ag inactive | D2 ag-3 inconclusive
CCC(CO)NC(=O)C1C=C2c3cccc4[nH]cc(c34)CC2N(C)C1 (stereo not drawn)	D2 ag-1 113.5, D2 PAM-1 inconclusive, D2 ag-2 84.3, D2 antag 81.0 | D3 arrestin ag 2.82µM | D2 ag-3 7.08µM
O=C(Nc1ccc(F)c([N+](=O)[O-])c1)N1C[C@H]2C[C@@H](C1)c1cccc(=O)n1C2	none
COc1ccc2c(c1OC)CN1CCc3cc4c(cc3[C@H]1C2)OCO4	none
CCn1c(CN2CCN(C)CC2)nc2ccccc21	none (no result: D2 ag-1, D2 PAM-1, D2 PAM-2, D2 antag)
CCCC12CN3CC(C)(CN(C1)C3c1c(C)[nH]c(=O)[nH]c1=O)C2=O (stereo not drawn)	none (no result: D2 ag-1, D2 PAM-1, D2 antag)
O=C(COc1cc(Cl)ccc1Cl)Nc1ccc(Cl)cc1C(=O)c1ccccc1	none (no result: D2 ag-1, D2 PAM-1, D2 antag)
Cc1cc(C)cc(-n2c(=O)[nH]c3ccccc3c2=O)c1	none (no result: D2 ag-1, D2 PAM-1, D2 antag)
O=C(CCN1C(=O)COc2ccccc21)N1CCC2(CC1)OCCO2	D2 ag-2 56 | D3 arrestin ag inactive | D2 ag-3 inactive
CC(CCc1ccccc1)NCCC#N (stereo not drawn)	D2 ag-2 77 | D3 arrestin ag inconclusive | D2 ag-3 inactive
COC(=O)C1=C(c2ccc(-c3ccccc3)c(F)c2)C[C@@H]2CC[C@H]1N2C(=O)NCC1CC1	none
CCN(CC)c1ccc(/C=C2\C(=O)NC(=S)N(C)C2=O)o1	D2 ag-2 33 | D3 arrestin ag inactive | D2 ag-3 inactive
Cc1cc(NC(=O)c2cccn(Cc3cccc([N+](=O)[O-])c3)c2=O)no1	none (no result: D2 ag-1, D2 PAM-1, D2 antag)
CCOc1ccc(CN2CCCC(C(=O)c3ccccc3OC)C2)cc1 (stereo not drawn)	D2 antag 72
CC(=O)O[C@H]1[C@H]2O[C@]23[C@@H]2CC[C@]4(O)C[C@@H](O)CC[C@]4(C)C2CC[C@]3(C)[C@H]1c1ccc(=O)oc1 (stereo partly drawn)	none | D3 arrestin ag inactive | D2 ag-3 inactive
CCC(C)C(NC(=O)CCCNC(=O)CCC(=O)OC1O[C@H]2OC3(C)CC[C@H]4[C@H](C)CCC(C1C)C24OO3)C(=O)O (stereo partly drawn)	none (no result: D2 ag-1, D2 PAM-1)
CCOc1ccc2nc(NC(=O)c3cccn(Cc4ccccc4Cl)c3=O)sc2c1	none (no result: D2 ag-1, D2 PAM-1, D2 antag)
C[C@H]1CCC[C@H](O)CCCCCc2cc(O)cc(O)c2C(=O)O1	D2 antag 32
Nc1c(C(=O)Nc2ccc(OC(F)(F)F)cc2)sc2nc3c(cc12)N1CCC3CC1	none (no result: D2 ag-1, D2 PAM-1, D2 antag)
CC(C)C[C@H]1C(=O)N2CCC[C@H]2[C@]2(O)O[C@](NC(=O)[C@@H]3C=C4c5cccc6[nH]cc(c56)C[C@H]4N(C)C3)(C(C)C)C(=O)N12	D2 ag-1 106.3, D2 PAM-1 inconclusive, D2 ag-2 76.1, D2 antag 72.0 | D3 arrestin ag inconclusive | D2 ag-3 1µM
Cc1ccc(NC(=O)CN2C(=O)CN=C(c3ccccc3)c3ccccc32)cc1	none (no result: D2 ag-1, D2 PAM-1, D2 antag)
COc1ccc(CCN)cc1O	none (no result: D2 PAM-2, D2 ag-2, D2 antag)

Bioassay records deposited in PubChem by National Center for Advancing Translational Sciences (NCATS).
